Holding throughout (experiment): PBM; 200 nM protein, PBS
What all share (details): dsDNA, one strand shown

The target in test [1] is HOXB4 (Homo sapiens, UniProt P17483 148-234).
The target of test [2] is HOXB4 (Homo sapiens, UniProt P17483 148-234, V174I).
In test [3] the target is HOXD13 (Homo sapiens, UniProt P35453 263-343, T313R).
Test [4] deals with T1, NKX2-6 (Homo sapiens, UniProt A6NCS4 118-204).
T1 sequence: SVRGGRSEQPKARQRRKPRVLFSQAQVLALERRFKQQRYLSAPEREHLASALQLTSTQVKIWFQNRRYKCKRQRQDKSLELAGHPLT

For test [5], the target named is T2, NKX2-6 (Homo sapiens, UniProt A6NCS4 118-204, F151L).
T2 sequence: T1 sequence with F34L

The target in test [6] is PITX2 (Homo sapiens, UniProt Q99697 72-157).
The target of test [7] is T3, PAX4 (Homo sapiens, UniProt O43316 9-242, F177V).
T3 sequence: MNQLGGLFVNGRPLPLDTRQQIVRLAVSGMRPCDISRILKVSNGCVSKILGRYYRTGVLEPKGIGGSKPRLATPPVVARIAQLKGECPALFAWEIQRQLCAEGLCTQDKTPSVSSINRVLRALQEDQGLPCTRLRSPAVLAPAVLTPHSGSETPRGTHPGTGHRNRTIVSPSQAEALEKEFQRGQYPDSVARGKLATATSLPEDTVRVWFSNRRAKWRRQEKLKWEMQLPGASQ

In test [8] the target is T4, PAX4 (Homo sapiens, UniProt O43316 9-242, F177Y).
T4 sequence: T3 sequence with V169Y

Test [9] concerns the target CRX (Homo sapiens, UniProt O43186 26-111, R41L).
For test [10], the target named is ALX3 (Homo sapiens, UniProt O95076 139-225, N203S).
The target of test [11] is SHOX (Homo sapiens, UniProt O15266 103-189).
For test [12], the target named is T5, SIX6 (Homo sapiens, UniProt O95475 114-200, L167I).
T5 sequence: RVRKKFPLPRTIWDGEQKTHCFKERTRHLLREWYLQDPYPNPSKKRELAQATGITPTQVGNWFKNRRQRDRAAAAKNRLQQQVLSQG

The target of test [13] is T6, SIX6 (Homo sapiens, UniProt O95475 114-200, L143V).
T6 sequence: T5 sequence with L30V, I54L

For test [14], the target named is T7, SIX6 (Homo sapiens, UniProt O95475 114-200, H141N).
T7 sequence: T5 sequence with H28N, I54L

Test [15] concerns the target T8, SIX6 (Homo sapiens, UniProt O95475 114-200, T165P).
T8 sequence: T5 sequence with T52P, I54L

The target of test [16] is T9, SIX6 (Homo sapiens, UniProt O95475 114-200, L167M).
T9 sequence: T5 sequence with I54M

Test [17] concerns the target T10, SIX6 (Homo sapiens, UniProt O95475 114-200, L143M).
T10 sequence: T5 sequence with L30M, I54L

For test [18], the target named is T11, SIX6 (Homo sapiens, UniProt O95475 114-200, L143I).
T11 sequence: T5 sequence with L30I, I54L

The target of test [19] is T12, SIX6 (Homo sapiens, UniProt O95475 114-200, T165G).
T12 sequence: T5 sequence with T52G, I54L

In test [20] the target is HOXA2 (Homo sapiens, UniProt O43364 129-215, R185T).
Test [21] deals with T13, SIX6 (Homo sapiens, UniProt O95475 114-200, T139Q).
T13 sequence: T5 sequence with T26Q, I54L

Test [22] addresses MSX2 (Homo sapiens, UniProt P35548 130-214, R199I).
In test [23] the target is T14, SIX6 (Homo sapiens, UniProt O95475 114-200, T165A).
T14 sequence: T5 sequence with T52A, I54L

The target in test [24] is SHOX (Homo sapiens, UniProt O15266 103-189, R173C).
Test [25] has as its target HOXA2 (Homo sapiens, UniProt O43364 129-215, R185K).
The target of test [26] is MSX2 (Homo sapiens, UniProt P35548 130-214).
For test [27], the target named is T15, SIX6 (Homo sapiens, UniProt O95475 114-200, L167V).
T15 sequence: T5 sequence with I54V

Test [28] concerns the target T16, SIX6 (Homo sapiens, UniProt O95475 114-200).
T16 sequence: T5 sequence with I54L

Test [29] deals with T17, SIX6 (Homo sapiens, UniProt O95475 114-200, T165I).
T17 sequence: T5 sequence with T52I, I54L

Test [30] deals with MSX2 (Homo sapiens, UniProt P35548 130-214, F161Y).
Test [31] addresses HOXA2 (Homo sapiens, UniProt O43364 129-215, Y150S).
The target of test [32] is HOXA2 (Homo sapiens, UniProt O43364 129-215).
Test [33] has as its target HOXA4 (Homo sapiens, UniProt Q00056 201-287, W262R).
Test [34] addresses HOXB6 (Homo sapiens, UniProt P17509 132-218, K202E).
In test [35] the target is HOXA4 (Homo sapiens, UniProt Q00056 201-287, R217L).
Test [36] has as its target HOXA4 (Homo sapiens, UniProt Q00056 201-287).
The target in test [37] is HOXA4 (Homo sapiens, UniProt Q00056 201-287, W262F).
The target in test [38] is HOXB6 (Homo sapiens, UniProt P17509 132-218).

Substitutions are numbered along the chain they refer to.

Sequence of SHOX (Homo sapiens, UniProt O15266 103-189) (O15266 103-189): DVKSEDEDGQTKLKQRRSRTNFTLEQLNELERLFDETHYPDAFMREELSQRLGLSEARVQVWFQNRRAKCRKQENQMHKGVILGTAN
Sequence of CRX (O43186 26-111 R41L): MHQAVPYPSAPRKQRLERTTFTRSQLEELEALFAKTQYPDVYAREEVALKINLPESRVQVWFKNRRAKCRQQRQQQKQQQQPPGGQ
Sequence of SHOX (Homo sapiens, UniProt O15266 103-189, R173C) (O15266 103-189 R173C): as the sequence (O15266 103-189) above, with R71C counted along it
Sequence of HOXD13 (P35453 263-343 T313R): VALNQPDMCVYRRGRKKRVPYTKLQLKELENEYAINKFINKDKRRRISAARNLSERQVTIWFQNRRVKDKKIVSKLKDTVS
Sequence of HOXA2 (Homo sapiens, UniProt O43364 129-215, R185K) (O43364 129-215 R185K): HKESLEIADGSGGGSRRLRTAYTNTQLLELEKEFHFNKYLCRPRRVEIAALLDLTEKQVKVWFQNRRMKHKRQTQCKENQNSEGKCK
Sequence of HOXA2 (Homo sapiens, UniProt O43364 129-215, R185T) (O43364 129-215 R185T): as the sequence (O43364 129-215 R185K) above, with K57T counted along it
Sequence of HOXA4 (Homo sapiens, UniProt Q00056 201-287, W262R) (Q00056 201-287 W262R): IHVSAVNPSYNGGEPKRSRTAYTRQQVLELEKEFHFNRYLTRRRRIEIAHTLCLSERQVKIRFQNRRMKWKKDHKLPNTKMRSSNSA
Sequence of HOXA4 (Homo sapiens, UniProt Q00056 201-287, R217L) (Q00056 201-287 R217L): as the sequence (Q00056 201-287 W262R) above, with R17L, R62W counted along it
Sequence of HOXB4 (Homo sapiens, UniProt P17483 148-234) (P17483 148-234): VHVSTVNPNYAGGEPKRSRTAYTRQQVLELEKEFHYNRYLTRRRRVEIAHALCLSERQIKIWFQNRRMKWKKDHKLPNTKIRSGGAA
Sequence of HOXB6 (Homo sapiens, UniProt P17509 132-218, K202E) (P17509 132-218 K202E): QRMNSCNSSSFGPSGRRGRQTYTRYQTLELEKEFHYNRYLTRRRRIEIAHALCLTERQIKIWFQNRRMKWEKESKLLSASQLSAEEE
Sequence of HOXA2 (Homo sapiens, UniProt O43364 129-215) (O43364 129-215): as the sequence (O43364 129-215 R185K) above, with K57R counted along it
Sequence of MSX2 (Homo sapiens, UniProt P35548 130-214) (P35548 130-214): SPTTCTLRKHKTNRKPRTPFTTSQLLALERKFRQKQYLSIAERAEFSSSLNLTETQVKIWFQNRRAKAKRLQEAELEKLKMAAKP
Sequence of HOXA4 (Homo sapiens, UniProt Q00056 201-287) (Q00056 201-287): as the sequence (Q00056 201-287 W262R) above, with R62W counted along it
Sequence of HOXB4 (Homo sapiens, UniProt P17483 148-234, V174I) (P17483 148-234 V174I): as the sequence (P17483 148-234) above, with V27I counted along it
Sequence of ALX3 (O95076 139-225 N203S): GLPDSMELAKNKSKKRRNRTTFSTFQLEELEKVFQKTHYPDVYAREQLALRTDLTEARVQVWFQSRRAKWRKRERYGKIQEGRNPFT
Sequence of HOXA4 (Homo sapiens, UniProt Q00056 201-287, W262F) (Q00056 201-287 W262F): as the sequence (Q00056 201-287 W262R) above, with R62F counted along it
Sequence of HOXB6 (Homo sapiens, UniProt P17509 132-218) (P17509 132-218): as the sequence (P17509 132-218 K202E) above, with E71K counted along it
Sequence of HOXA2 (Homo sapiens, UniProt O43364 129-215, Y150S) (O43364 129-215 Y150S): as the sequence (O43364 129-215 R185K) above, with Y22S, K57R counted along it
Sequence of MSX2 (Homo sapiens, UniProt P35548 130-214, R199I) (P35548 130-214 R199I): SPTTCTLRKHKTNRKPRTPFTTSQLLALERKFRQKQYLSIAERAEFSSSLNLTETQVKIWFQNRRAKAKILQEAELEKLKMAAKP
Sequence of MSX2 (Homo sapiens, UniProt P35548 130-214, F161Y) (P35548 130-214 F161Y): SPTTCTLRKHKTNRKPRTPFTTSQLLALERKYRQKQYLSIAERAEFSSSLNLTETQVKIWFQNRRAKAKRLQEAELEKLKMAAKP

For ATGAGTTA, the binding signal in [1] is 10.4 upbm affinity estimate (log intensity, higher = more binding, comparable within an allelic series); in test [2], 10.6 upbm affinity estimate (log intensity, higher = more binding, comparable within an allelic series).
For the sequence AATATAAA, the binding signal in [3] is 10.7 upbm affinity estimate (log intensity, higher = more binding, comparable within an allelic series).
Regarding ATTAAAGC, the binding signal in [4] was 11.1 upbm affinity estimate (log intensity, higher = more binding, comparable within an allelic series).
Take CCCGAGCC: the binding signal was 9.42 upbm affinity estimate (log intensity, higher = more binding, comparable within an allelic series) in [4] and 9.3 upbm affinity estimate (log intensity, higher = more binding, comparable within an allelic series) in test [5].
Regarding CCGTGCGC, the binding signal in test [6] was 7.97 upbm affinity estimate (log intensity, higher = more binding, comparable within an allelic series).
GATTATTA: the binding signal in [7] is 10.6 upbm affinity estimate (log intensity, higher = more binding, comparable within an allelic series); in [8], 11 upbm affinity estimate (log intensity, higher = more binding, comparable within an allelic series).
With CTTAAGCA, in test [9], the binding signal was 10.3 upbm affinity estimate (log intensity, higher = more binding, comparable within an allelic series).
As to AGCATTAG, the binding signal in [9] is 10.1 upbm affinity estimate (log intensity, higher = more binding, comparable within an allelic series).
Consider ATTACTTA, for which, in test [10], the binding signal is 8.71 upbm affinity estimate (log intensity, higher = more binding, comparable within an allelic series).
With GGAGCGGA, the binding signal in [11] was 7.25 upbm affinity estimate (log intensity, higher = more binding, comparable within an allelic series); in test [12] it was 9.19 upbm affinity estimate (log intensity, higher = more binding, comparable within an allelic series); in test [13], 8.94 upbm affinity estimate (log intensity, higher = more binding, comparable within an allelic series); in test [14] it was 9.15 upbm affinity estimate (log intensity, higher = more binding, comparable within an allelic series); in test [15], 8.85 upbm affinity estimate (log intensity, higher = more binding, comparable within an allelic series); in test [16], 9.13 upbm affinity estimate (log intensity, higher = more binding, comparable within an allelic series). The binding signal in [17] was 9.14 upbm affinity estimate (log intensity, higher = more binding, comparable within an allelic series); in test [18] it was 9.05 upbm affinity estimate (log intensity, higher = more binding, comparable within an allelic series); in test [19], 9.13 upbm affinity estimate (log intensity, higher = more binding, comparable within an allelic series); in test [20], 7.31 upbm affinity estimate (log intensity, higher = more binding, comparable within an allelic series); in test [21], 9.15 upbm affinity estimate (log intensity, higher = more binding, comparable within an allelic series); in test [22] it was 9.51 upbm affinity estimate (log intensity, higher = more binding, comparable within an allelic series). In addition, the binding signal in test [23] was 9.08 upbm affinity estimate (log intensity, higher = more binding, comparable within an allelic series); in test [24], 7.2 upbm affinity estimate (log intensity, higher = more binding, comparable within an allelic series); in [25], 10.3 upbm affinity estimate (log intensity, higher = more binding, comparable within an allelic series); in test [26], 9.6 upbm affinity estimate (log intensity, higher = more binding, comparable within an allelic series); in test [27], 9.14 upbm affinity estimate (log intensity, higher = more binding, comparable within an allelic series); in [28], 9.16 upbm affinity estimate (log intensity, higher = more binding, comparable within an allelic series). For the same sequence, the binding signal is 9.13 upbm affinity estimate (log intensity, higher = more binding, comparable within an allelic series) in [29]; 9.62 upbm affinity estimate (log intensity, higher = more binding, comparable within an allelic series) in [30]; 10.5 upbm affinity estimate (log intensity, higher = more binding, comparable within an allelic series) in test [31]; 7.46 upbm affinity estimate (log intensity, higher = more binding, comparable within an allelic series) in test [32].
As for AATTTCGA, the binding signal in test [11] was 8.68 upbm affinity estimate (log intensity, higher = more binding, comparable within an allelic series).
On the same count and under the same terms, to AGTAAACG belongs 8.05 upbm affinity estimate (log intensity, higher = more binding, comparable within an allelic series).
For AAATATAA, the binding signal in test [11] was 9.24 upbm affinity estimate (log intensity, higher = more binding, comparable within an allelic series).
For GCATTAAA, the binding signal in test [11] was 8.99 upbm affinity estimate (log intensity, higher = more binding, comparable within an allelic series).
For the sequence CAGGGAGG, the binding signal is 6.88 upbm affinity estimate (log intensity, higher = more binding, comparable within an allelic series) in test [11]; 9.65 upbm affinity estimate (log intensity, higher = more binding, comparable within an allelic series) in [33]; 8.81 upbm affinity estimate (log intensity, higher = more binding, comparable within an allelic series) in test [34]; 9.79 upbm affinity estimate (log intensity, higher = more binding, comparable within an allelic series) in test [35]; 7 upbm affinity estimate (log intensity, higher = more binding, comparable within an allelic series) in [24]; 9.91 upbm affinity estimate (log intensity, higher = more binding, comparable within an allelic series) in test [36]. The binding signal in [37] is 9.86 upbm affinity estimate (log intensity, higher = more binding, comparable within an allelic series); in test [38], 8.85 upbm affinity estimate (log intensity, higher = more binding, comparable within an allelic series).
